# PubChem BioAssay
# “And” between values parts separate entries of the source, which are not always exact repeats. Identical values can stand only once. The source made the active and inactive calls.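 The calls were made as follows, unless noted: active = thallium flux through the channel raised or lowered by more than 3 SD from vehicle-only wells, actives on both sides; inactive = the rest.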
# Experiments:
# [1] = liver-stage malaria parasite growth inhibition, primary screen, cell-based, HepG2, luciferase luminescence, HepG2 viability (AID 624349; in the data active = parasite load remaining mostly below about 12%, no sharp cut-off; inactive = mostly above about 10%;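 also: 100% = mean of DMSO negative control wells on the same plate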); settings: P. berghei liver stage in HepG2, luciferase luminescence, concentration not given here; parasite load remaining: stronger effect = lower value; viability: measured here: HepG2 viability without parasites
# [2] = Cy5 fluorescence interference with SSB-bound oligo, artefact control for HCV NS3 helicase inhibitor project, biochemical, NIH Clinical Collection, E. coli SSB (AID 743268; call rule not given here)
# [3] = system: Hepatitis C virus NS3 helicase; assay: HCV NS3 helicase inhibitors, primary screen, biochemical, fluorescence polarization, NIH Clinical Collection (AID 743270; call rule not given here); settings: NS3 helicase binding to Cy5-dT15 DNA, stronger effect = higher value, concentration not given here
# [4] = target: Single-stranded DNA-binding protein (Escherichia coli (strain K12)) (UniProt P0AGE0); assay: E. coli SSB displacement from DNA, counter-screen for HCV NS3 helicase inhibitor project, biochemical, fluorescence polarization, NIH Clinical Collection (AID 743271; in the data active = inhibition above about 28%); settings: stronger effect = higher value, concentration not given here
# [5] = fluorescence interference in NS3h assay format, artefact control for HCV NS3 helicase inhibitor project, biochemical, NIH Clinical Collection (AID 743272; call rule not given here;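 also: HCV NS3 helicase with a Cy5 labelled single stranded DNA probe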); settings: fluorescence interference counterscreen, stronger effect = lower value
# [6] = modulation of C. elegans fzo-1 (AID 1259413; call rule not given here;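 also: fzo-1 mutant C. elegans worms in liquid wells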); settings: C. elegans fzo-1 modulator screen, mean read-out; stronger effect = higher value
# [7] = system: F380Y; assay: modulators of BK channel variants, profiling panel, selectivity assay, cell-based, U2OS BacMam, thallium flux, beta subunits (AID 1259406); settings: at 30 µM;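 also: initial slope of Thallos dye fluorescence rise after thallium is added; log ratio against the mean of 0.3% DMSO vehicle wells on the same plate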
# [8] = system: F380Y/beta1; assay: as above; settings: at 30 µM
# [9] = system: F380Y/beta2Delta; assay: as above; settings: at 30 µM
# [10] = system: F380Y/beta4; assay: as above; settings: at 30 µM
# [11] = target: Calcium-activated potassium channel subunit alpha-1 (Homo sapiens) + Leucine-rich repeat-containing protein 26 (Homo sapiens) (UniProt Q12791+Q2I0M4); assay: as above; settings: F380Y/Slo1WT/gamma1, at 30 µM
# [12] = system: R275C; assay: as above; settings: at 30 µM
# [13] = system: R275C/beta1; assay: as above; settings: at 30 µM
# [14] = system: R275C/beta2Delta; assay: as above; settings: at 30 µM
# [15] = system: R275C/beta4; assay: as above; settings: at 30 µM
# [16] = system: R275C/Slo1WT/beta2; assay: as above; settings: at 30 µM
# [17] = sensitizers of A549 cells to miR-34 induction, primary screen, imaging, A549 dox-inducible miR-34, nuclei and caspase counts (AID 1347080;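 active = compounds whose cell count with miR-34 switched on is under 0.7 times the count with it off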); settings: A549 miR-34 inducible, Hoechst nuclei count, 48 h
# [18] = survival rescue of mitochondrial mutant cells in low glucose, primary screen, MELAS cybrids, Rieske KO mouse fibroblasts, CellTiter-Glo (AID 1508586;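 active = mean z-score across replicates of 1.96 or higher in either the MELAS or the Rieske mutant cell line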;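 also: z relative to plate mean and SD of compound and empty wells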)
# [19] = stronger effect = lower value, cell number ratio, induced over uninduced
# [20] = measured here: relative caspase fold change +Dox/-Dox
# [21] = measured here: total cells with miR-34 induction, stronger effect = lower value
# [22] = measured here: total cells without miR-34 induction
# [23] = MELAS cybrid survival, CellTiter-Glo 48 h, stronger effect = higher value
# [24] = Rieske KO mouse fibroblast survival, CellTiter-Glo 72 h
# Calcium-activated potassium channel subunit alpha-1 (Homo sapiens) + Leucine-rich repeat-containing protein 26 (Homo sapiens), sequence (Q2I0M4 whole entry, looked up, one chain of several): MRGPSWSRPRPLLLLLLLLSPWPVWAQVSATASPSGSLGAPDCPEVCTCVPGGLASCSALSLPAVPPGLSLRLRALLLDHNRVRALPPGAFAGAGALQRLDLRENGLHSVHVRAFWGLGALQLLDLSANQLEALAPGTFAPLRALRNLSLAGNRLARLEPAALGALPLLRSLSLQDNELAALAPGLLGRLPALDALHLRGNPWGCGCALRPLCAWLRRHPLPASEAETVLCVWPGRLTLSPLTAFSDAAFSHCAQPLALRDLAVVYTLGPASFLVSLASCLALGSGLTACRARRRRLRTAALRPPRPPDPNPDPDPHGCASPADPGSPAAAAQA
smiles,measurement,setting,value
COc1cc(C[C@@H](CO)[C@H](CO)Cc2ccc(O)c(OC)c2)ccc1O,parasite load remaining,[1],74.6% (inactive)
same,viability,[1],77.7%
same,fluorescence ratio,[2],0.93 (inactive)
same,inhibition,[3],-1.09% (inactive)
same,inhibition,[4],3.54% (inactive)
same,fluorescence ratio,[5],0.88 (inactive)
same,mean signal,[6],248 (inactive)
same,log fold change Tl+ flux,[7],0.00354 (inactive)
same,log fold change Tl+ flux,[8],0.0295 (inactive)
same,log fold change Tl+ flux,[9],0.0145 (inactive)
same,log fold change Tl+ flux,[10],0.00227 (inactive)
same,log fold change Tl+ flux,[11],0.0262 (inactive)
same,log fold change Tl+ flux,[12],-0.00612 (inactive)
same,log fold change Tl+ flux,[13],-0.00624 (inactive)
same,log fold change Tl+ flux,[14],-0.0204 (inactive)
same,log fold change Tl+ flux,[15],-0.0506 (inactive)
same,log fold change Tl+ flux,[16],0.0317 (inactive)
Cc1onc(-c2ccccc2)c1C(=O)NC1C(=O)N2C1SC(C)(C)C2C(=O)O (stereo not given),parasite load remaining,[1],62.5% (inactive)
same,viability,[1],137%
same,fluorescence ratio,[2],1.01 (inactive)
same,inhibition,[3],-1.36% (inactive)
same,inhibition,[4],2.57% (inactive)
same,fluorescence ratio,[5],1 (inactive)
same,mean signal,[6],250 (inactive)
same,fold change,[17]; [19],0.977 (inactive) and 0.865 (inactive)
same,fold change,[17]; [20],2.75 and 0.316
same,cell count,[17]; [21],10800 and 8670
same,cell count,[17]; [22],11000 and 10000
same,z-score,[18]; [23],1.06 (inactive)
same,z-score,[18]; [24],0.0389
same,log fold change Tl+ flux,[7],-0.000886 (inactive)
same,log fold change Tl+ flux,[8],-0.0194 (inactive)
same,log fold change Tl+ flux,[9],-0.0125 (inactive)
same,log fold change Tl+ flux,[10],-0.0665 (inactive)
same,log fold change Tl+ flux,[11],0.0114 (inactive)
same,log fold change Tl+ flux,[12],0.00519 (inactive)
same,log fold change Tl+ flux,[13],0.0152 (inactive)
same,log fold change Tl+ flux,[14],0.00981 (inactive)
same,log fold change Tl+ flux,[15],-0.0329 (inactive)
same,log fold change Tl+ flux,[16],-0.0606 (inactive)
Nc1ccn([C@@H]2CS[C@H](CO)O2)c(=O)n1,parasite load remaining,[1],60.8% (inactive) and 120% (inactive)
same,viability,[1],121% and 70.7%
same,mean signal,[6],246 (inactive)
same,fold change,[17]; [19],0.962 (inactive)
same,fold change,[17]; [20],1.73
same,cell count,[17]; [21],10700
same,cell count,[17]; [22],11100
same,z-score,[18]; [23],-0.0861 (inactive)
same,z-score,[18]; [24],0.0484
same,log fold change Tl+ flux,[7],0.00141 (inactive) and 0.0147 (inactive)
same,log fold change Tl+ flux,[8],-0.0646 (inactive) and -0.0414 (inactive)
same,log fold change Tl+ flux,[9],-0.00742 (inactive) and 0.0531 (inactive)
same,log fold change Tl+ flux,[10],-0.0496 (inactive) and -0.00739 (inactive)
same,log fold change Tl+ flux,[11],0.0127 (inactive) and 0.0118 (inactive)
same,log fold change Tl+ flux,[12],-0.0937 (inactive) and 0.0141 (inactive)
same,log fold change Tl+ flux,[13],-0.00105 (inactive) and 0.0176 (inactive)
same,log fold change Tl+ flux,[14],0.0208 (inactive) and -0.0112 (inactive)
same,log fold change Tl+ flux,[15],0.00653 (inactive) and -0.00304 (inactive)
same,log fold change Tl+ flux,[16],0.00916 (inactive) and -0.0234 (inactive)
CC1(C)SC2C(NC(=O)C(N)c3ccccc3)C(=O)N2C1C(=O)O (stereo not given),parasite load remaining,[1],64.5% (inactive)
same,viability,[1],97.1%
same,fluorescence ratio,[2],1.05 (inactive)
same,inhibition,[3],-3.18% (inactive)
same,inhibition,[4],-3.53% (inactive)
same,fluorescence ratio,[5],1.03 (inactive)
same,mean signal,[6],248 (inactive)
same,fold change,[17]; [19],0.924 (inactive)
same,fold change,[17]; [20],1.56
same,cell count,[17]; [21],9300
same,cell count,[17]; [22],10100
same,log fold change Tl+ flux,[7],0.0123 (inactive)
same,log fold change Tl+ flux,[8],-0.00858 (inactive)
same,log fold change Tl+ flux,[9],-0.029 (inactive)
same,log fold change Tl+ flux,[10],-0.0312 (inactive)
same,log fold change Tl+ flux,[11],0.0123 (inactive)
same,log fold change Tl+ flux,[12],0.0182 (inactive)
same,log fold change Tl+ flux,[13],-0.0441 (inactive)
same,log fold change Tl+ flux,[14],0.02 (inactive)
same,log fold change Tl+ flux,[15],-0.0148 (inactive)
same,log fold change Tl+ flux,[16],-0.0117 (inactive)
C[C@H]1[C@@H](OC(=O)CCC(=O)O)O[C@@H]2OC3(C)CC[C@H]4[C@H](C)CC[C@@H]1[C@@]24OO3,parasite load remaining,[1],54.9% (inactive) and 19.6% (inactive)
same,viability,[1],74.2% and 68%
same,fluorescence ratio,[2],1.05 (inactive)
same,inhibition,[3],4.36% (inactive)
same,inhibition,[4],-3.18% (inactive)
same,fluorescence ratio,[5],0.99 (inactive)
same,mean signal,[6],258 (inactive)
same,fold change,[17]; [19],1.04 (inactive)
same,fold change,[17]; [20],0.836
same,cell count,[17]; [21],6160
same,cell count,[17]; [22],5910
same,z-score,[18]; [23],-1.42 (inactive)
same,z-score,[18]; [24],0.615
same,log fold change Tl+ flux,[7],0.0198 (inactive)
same,log fold change Tl+ flux,[8],0.0472 (inactive)
same,log fold change Tl+ flux,[9],0.00204 (inactive)
same,log fold change Tl+ flux,[10],0.00589 (inactive)
same,log fold change Tl+ flux,[11],-0.0126 (inactive)
same,log fold change Tl+ flux,[12],0.0183 (inactive)
same,log fold change Tl+ flux,[13],0.0209 (inactive)
same,log fold change Tl+ flux,[14],0.00454 (inactive)
same,log fold change Tl+ flux,[15],-0.0146 (inactive)
same,log fold change Tl+ flux,[16],0.000694 (inactive)
CCOC(=O)CCC(=O)OC1C(OC2C(C)C(OC3CC(C)(OC)C(O)C(C)O3)C(C)C(=O)OC(CC)C(C)(O)C(O)C(C)C(=O)C(C)CC2(C)O)OC(C)CC1N(C)C (stereo not given),parasite load remaining,[1],56% (inactive)
same,viability,[1],94.7%
same,fluorescence ratio,[2],1.07 (inactive)
same,inhibition,[3],0.45% (inactive)
same,inhibition,[4],0.29% (inactive)
same,fluorescence ratio,[5],0.98 (inactive)
same,mean signal,[6],242 (inactive)
same,fold change,[17]; [19],0.96 (inactive)
same,fold change,[17]; [20],1.93
same,cell count,[17]; [21],10400
same,cell count,[17]; [22],10900
same,log fold change Tl+ flux,[7],-0.00772 (inactive)
same,log fold change Tl+ flux,[8],0.06 (inactive)
same,log fold change Tl+ flux,[9],-0.0119 (inactive)
same,log fold change Tl+ flux,[10],-0.0302 (inactive)
same,log fold change Tl+ flux,[11],-0.0035 (inactive)
same,log fold change Tl+ flux,[12],-0.135 (active)
same,log fold change Tl+ flux,[13],0.019 (inactive)
same,log fold change Tl+ flux,[14],-0.0301 (inactive)
same,log fold change Tl+ flux,[15],-0.00612 (inactive)
same,log fold change Tl+ flux,[16],0.000174 (inactive)
CC(N)(Cc1ccc(O)c(O)c1)C(=O)O (stereo not given),parasite load remaining,[1],67.7% (inactive)
same,viability,[1],87.8%
same,fluorescence ratio,[2],0.1 (active)
same,inhibition,[3],-3.18% (inactive)
same,inhibition,[4],-0.48% (inactive)
same,fluorescence ratio,[5],0.96 (inactive)
same,mean signal,[6],264 (inactive)
same,fold change,[17]; [19],1.03 (inactive) and 1.02 (inactive)
same,fold change,[17]; [20],0.522 and 3.64
same,cell count,[17]; [21],9990 and 9950
same,cell count,[17]; [22],9680 and 9750
same,log fold change Tl+ flux,[7],-0.0268 (inactive)
same,log fold change Tl+ flux,[8],-0.0706 (inactive)
same,log fold change Tl+ flux,[9],-0.0381 (inactive)
same,log fold change Tl+ flux,[10],-0.00847 (inactive)
same,log fold change Tl+ flux,[11],-0.0181 (inactive)
same,log fold change Tl+ flux,[12],-0.0316 (inactive)
same,log fold change Tl+ flux,[13],-0.0727 (inactive)
same,log fold change Tl+ flux,[14],-0.00349 (inactive)
same,log fold change Tl+ flux,[15],-0.0805 (inactive)
same,log fold change Tl+ flux,[16],-0.125 (active)
